This note sets out measurements from the supplement of paper PMC10681739.

Experiment [1] deals with T1, ETS1 (UniProt P14921).
T1 sequence: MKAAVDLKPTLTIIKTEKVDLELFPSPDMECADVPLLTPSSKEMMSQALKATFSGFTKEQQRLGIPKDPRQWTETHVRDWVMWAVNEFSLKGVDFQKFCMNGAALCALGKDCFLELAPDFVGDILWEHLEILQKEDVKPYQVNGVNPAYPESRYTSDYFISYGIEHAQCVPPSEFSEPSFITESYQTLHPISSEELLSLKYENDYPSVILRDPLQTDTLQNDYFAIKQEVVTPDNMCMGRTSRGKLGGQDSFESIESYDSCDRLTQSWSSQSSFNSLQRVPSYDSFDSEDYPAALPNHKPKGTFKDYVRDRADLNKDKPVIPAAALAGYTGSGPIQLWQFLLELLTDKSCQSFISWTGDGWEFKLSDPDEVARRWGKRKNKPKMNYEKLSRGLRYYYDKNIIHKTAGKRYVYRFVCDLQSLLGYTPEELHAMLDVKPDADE
Nature of the experiment: ETS1 binding intensity (PBM fluorescence), ETS1 alone (arbitrary fluorescence units); higher = stronger binding. The following applies: ETS1 concentration 1 nM; RUNX1 concentration 0 nM.

Experiment [2] deals with T1, ETS1. Description: ETS1 binding intensity (PBM fluorescence) in presence of RUNX1, normalised to ETS1-only experiment (arbitrary fluorescence units); higher = stronger binding. The following applies: ETS1 concentration 1 nM; RUNX1 concentration 25 nM.
The target of experiment [3] is RUNX1 (UniProt Q01196). Nature of the experiment: RUNX1 binding intensity (PBM fluorescence) in presence of ETS1, normalised to RUNX1-only experiment (arbitrary fluorescence units); higher = stronger binding. The following applies: RUNX1 concentration 2 nM; ETS1 concentration 25 nM. The method, then:
(§1)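 Cooperative gcPBM on 36-bp genomic probes with neighbouring ETS1 and RUNX1 sites. Recombinant human RUNX1 (2 nM) was incubated alone or with ETS1 (25 nM) and detected with anti-RUNX1 antibody plus Alexa488 secondary. Values are medians over 4 replicate spots; the RUNX1+ETS1 data were normalised to the RUNX1-only data. The probes sit in constant array flanks that are not printed.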

The target of experiment [4] is RUNX1 (UniProt Q01196). Description: RUNX1 binding intensity (PBM fluorescence), RUNX1 alone (arbitrary fluorescence units); higher = stronger binding. The settings on record: RUNX1 concentration 2 nM; ETS1 concentration 0 nM. The protocol:
as §1
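Throughout, for RUNX1 binding intensity (PBM fluorescence) in presence of ETS1, normalised to RUNX1-only experiment: Full-length recombinant human ETS1 or RUNX1 bound to double-stranded 36-bp genomic probes on microarrays, detected by protein-specific primary antibody and Alexa488 secondary, spot fluorescence as median of four replicate spots.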
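Throughout, for RUNX1 binding intensity (PBM fluorescence), RUNX1 alone: Full-length recombinant human RUNX1 bound to double-stranded 36-bp genomic probes on a high-density microarray, scored as Alexa488 fluorescence per spot via anti-RUNX1 antibody, median of four replicate spots.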

Chain of RUNX1 (Q01196 whole entry): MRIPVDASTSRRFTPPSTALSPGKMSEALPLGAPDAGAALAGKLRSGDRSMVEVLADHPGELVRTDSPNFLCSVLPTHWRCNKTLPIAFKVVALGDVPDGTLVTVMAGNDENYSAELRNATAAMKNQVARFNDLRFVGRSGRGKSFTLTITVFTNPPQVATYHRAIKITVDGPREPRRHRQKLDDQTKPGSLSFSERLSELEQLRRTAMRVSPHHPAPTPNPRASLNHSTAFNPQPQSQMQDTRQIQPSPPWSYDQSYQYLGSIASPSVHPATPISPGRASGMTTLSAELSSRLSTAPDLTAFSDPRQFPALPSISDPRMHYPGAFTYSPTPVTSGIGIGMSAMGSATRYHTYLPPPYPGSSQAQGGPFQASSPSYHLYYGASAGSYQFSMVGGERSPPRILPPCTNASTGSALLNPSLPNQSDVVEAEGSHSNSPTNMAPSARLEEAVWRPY

Consider AGTTGGTTCCTTCCGGTGGGTTTGTGGGCTTGGGGT, for which the ETS1 binding intensity with ETS1 [1] was 1400; with ETS1 [2], 2230. In the experiment with RUNX1 [3], the RUNX1 binding intensity is 1880.

Take TGACTTCCTCCTCTTCACTAACAGAAACCTCAATTT: the ETS1 binding intensity with ETS1 [1] was found to be 440; with ETS1 [2], 526. In the experiment with RUNX1 [3], the RUNX1 binding intensity amounted to 2570.

As for TAGGCGGAAAGCCCGCTAGCCTAAACCACAGAGGGT, the RUNX1 binding intensity was 896 in the experiment with RUNX1 [4] and 872 with RUNX1 [3].

GCCACTTCCGGTCACTCCCCGCTGCGGCCTCGCGCT: the ETS1 binding intensity came to 7030 in the experiment with ETS1 [1] and 8280 with ETS1 [2]. Besides, the RUNX1 binding intensity with RUNX1 [3] was 3940.

For the sequence TGGGCAGGAAGTGGTATCTGATTGTGGTTTTGATTT, the RUNX1 binding intensity with RUNX1 [4] came out at 1360; with RUNX1 [3] it was 8180.

Regarding TCCAGGCATTTCCCCCATGTTGGCTCACCGCACTAT, the figures for the ETS1 binding intensity in the experiment with ETS1 [1] and in the experiment with ETS1 [2] were 416 and 594, respectively. For the same sequence, in the experiment with RUNX1 [3], the RUNX1 binding intensity stood at 1290.

Take GTCTTCCTTCCTGAGAATCTTAACCACCAGCTTGCC: the ETS1 binding intensity in the experiment with ETS1 [1] came out at 434; with ETS1 [2], 483. The RUNX1 binding intensity with RUNX1 [3] stood at 2050.

For ACAGGAAATGACATCAGAATCTCCAAACCACAACCA, the ETS1 binding intensity with ETS1 [1] was 1030; with ETS1 [2], 5020. The RUNX1 binding intensity with RUNX1 [3] was 2110.

In the case of TTTCTTCTGATCTTCCTCCCCGCACGTCTGCACAGG, the RUNX1 binding intensity in the experiment with RUNX1 [4] was determined as 1220; with RUNX1 [3], 1020.

Turning to TGGGGGATGGCAGCAGGATGTGGTTATCTCAGAAAG, the RUNX1 binding intensity in the experiment with RUNX1 [4] amounted to 814; in the experiment with RUNX1 [3], 1940.

For GCAGCTCTGGCAGGATGCGGTTAAATATGTATCCAC, the ETS1 binding intensity with ETS1 [1] amounted to 2010; with ETS1 [2], 12700. In addition, the RUNX1 binding intensity with RUNX1 [3] came out at 7800.

Consider GAGTGACTGCTAACGGATGTGTGGTTTCTTTAGTTT, for which the ETS1 binding intensity with ETS1 [1] turned out to be 2000; with ETS1 [2] it was 6590. In addition, the RUNX1 binding intensity in the experiment with RUNX1 [3] came out at 1470.

With TAAGTGAATTTCCTGCCCGCCTCCGCCCACAGCGTA, the ETS1 binding intensity is 775 with ETS1 [1] and 744 with ETS1 [2]. Also, in the experiment with RUNX1 [3], the RUNX1 binding intensity is 1790.

Consider TGGGTGCCGGATTCGGTGAGTGTGGTTCTCATGATG, for which the RUNX1 binding intensity in the experiment with RUNX1 [4] was 654; with RUNX1 [3], 895.

On to CGGGCGAGCGCAGGATGCGGTTGTCGAACGCGCGGC, for which the figures for the ETS1 binding intensity in the experiment with ETS1 [1] and with ETS1 [2] were 764 and 1050, respectively. Moreover, in the experiment with RUNX1 [3], the RUNX1 binding intensity was found to be 1100.

With AGGTTAATACCCGGAACTACCACAACCGTCTTCCCT, the figures for the RUNX1 binding intensity with RUNX1 [4] and with RUNX1 [3] were 1020 and 985, respectively.

For AGGTGTACTTTCCGGGTGCAGACCGCGAATGGATCG, the ETS1 binding intensity came to 383 with ETS1 [1] and 534 in the experiment with ETS1 [2]. Further, the RUNX1 binding intensity in the experiment with RUNX1 [3] was 1120.

For the sequence GAGGGAGCAGTTCCGGGTGCGGTGCGCGCCAGGGGC, the RUNX1 binding intensity with RUNX1 [4] stood at 1650; with RUNX1 [3], 2060.

Consider GGGCGGAAGTGCGTCACTATGTCCGACCCGCAGTGC, for which the ETS1 binding intensity was 1630 with ETS1 [1] and 2050 with ETS1 [2]. The RUNX1 binding intensity with RUNX1 [3] was 1010.

Turning to CTCCCGGACGCTAACGTCTGGCAAACCACATTGCCC, the RUNX1 binding intensity was found to be 993 with RUNX1 [4] and 857 with RUNX1 [3].

As to GAAGCGATATTTCCTCCTGGGGTTGACCGCCCCGTG, the figures for the ETS1 binding intensity with ETS1 [1] and in the experiment with ETS1 [2] were 492 and 478, respectively. In addition, in the experiment with RUNX1 [3], the RUNX1 binding intensity stood at 1090.

For CTTAGGACTTCCCGTAGATGGTGGTCTGTGCTAAGG, the RUNX1 binding intensity with RUNX1 [4] was determined as 706; with RUNX1 [3] it was 1050.

For TTGTTCCACCCCCGCGGAAACCGCTGCTCGCTGGGC, the RUNX1 binding intensity was found to be 913 in the experiment with RUNX1 [4] and 965 with RUNX1 [3].

Consider ATCAAACCCCAGGATATGTTGGTTTTGTAGGTTGTC, for which the ETS1 binding intensity with ETS1 [1] stood at 562; with ETS1 [2], 524. Besides, the RUNX1 binding intensity with RUNX1 [3] stood at 629.

For the sequence CAGACAGGAGGCGGATGTGGGTGGCGCAGAATGAGC, the ETS1 binding intensity with ETS1 [1] came out at 1820; with ETS1 [2], 2250. The RUNX1 binding intensity in the experiment with RUNX1 [3] turned out to be 1920.

Consider ATGGAAAGGAAGTCGGTGGGAAACCGCCTCAGCGGT, for which the ETS1 binding intensity is 797 with ETS1 [1] and 1020 with ETS1 [2]. In addition, the RUNX1 binding intensity with RUNX1 [3] is 1200.

On to GCCCGCCCCGGAAGTGCAAACTGTGTGGTCTGGCAG, for which the ETS1 binding intensity came out at 3980 in the experiment with ETS1 [1] and 7090 with ETS1 [2]. In the experiment with RUNX1 [3], the RUNX1 binding intensity came out at 1330.

In the case of CTTTGTTACTTTGGGGAAATGTGGTTCTGCGCCACC, the RUNX1 binding intensity with RUNX1 [4] amounted to 1110; with RUNX1 [3], 927.

For the sequence GCCACACAGGCAGGAAAGCCACAGCCCACGTCTCCG, the figures for the ETS1 binding intensity with ETS1 [1] and with ETS1 [2] were 471 and 378, respectively. In addition, the RUNX1 binding intensity with RUNX1 [3] was 885.

With GGCGGTGCACTCTGGGAAATGTGGTTTTCGCGGCGC, the RUNX1 binding intensity is 1090 with RUNX1 [4] and 1500 in the experiment with RUNX1 [3].

Regarding ACTTACTTCCCGACGTCACAGCCACCGAAACCACAG, the results for the ETS1 binding intensity with ETS1 [1] and in the experiment with ETS1 [2] were 468 and 464, respectively. Further, the RUNX1 binding intensity in the experiment with RUNX1 [3] amounted to 2090.

For the sequence TCCCCACACTTCCGGCCCCGCCCGCACAGCCGCACC, the ETS1 binding intensity with ETS1 [1] was determined as 3270; with ETS1 [2] it was 4360. For the same sequence, the RUNX1 binding intensity in the experiment with RUNX1 [3] amounted to 5780.

With CTTTGTTGAAAAGGATGTGGTCATCTGATCTTGCTG, the results for the RUNX1 binding intensity with RUNX1 [4] and with RUNX1 [3] were 864 and 2000, respectively. In addition, in the experiment with ETS1 [2], the ETS1 binding intensity is 3320.

As to TAAATCGGAAACTCGCCGCTCAGCCCGCAGCCGCCG, the RUNX1 binding intensity with RUNX1 [4] was found to be 901; with RUNX1 [3], 808.

On to GGGCATGGTGGCTTCCGACCGCGGGGACCCCGAGAG, for which the RUNX1 binding intensity in the experiment with RUNX1 [4] came to 738; with RUNX1 [3] it was 956.

On to GAGCCTGTTGCTTCCGGTTCAGAGCCCACATGCTGG, for which the RUNX1 binding intensity stood at 736 with RUNX1 [4] and 1940 with RUNX1 [3]. Also, in the experiment with ETS1 [2], the ETS1 binding intensity is 3370.

For AGATGCAAACACAGGAAACTTGTGGTCTATGCTGCT, the RUNX1 binding intensity with RUNX1 [4] stood at 803; with RUNX1 [3], 1160. Also, the ETS1 binding intensity with ETS1 [2] came to 7450.

Consider GGCAGCCGATGCATCCTGCGGTGTGTGGCCCTCAGA, for which the RUNX1 binding intensity with RUNX1 [4] was found to be 787; in the experiment with RUNX1 [3], 1040.

With TTTGTTGTTCCGGGTGCGAGGCGGCCGCAGCTTCCA, the RUNX1 binding intensity with RUNX1 [4] was determined as 1090; with RUNX1 [3] it was 1180.

As for TTACCCCAGGAAAAGCCTCCTCACCGCAGTGACCAG, the RUNX1 binding intensity is 998 in the experiment with RUNX1 [4] and 905 in the experiment with RUNX1 [3].

In the case of CAAGCCAACATCCTGACAGTTTAGAAACCACAGGAG, the figures for the RUNX1 binding intensity with RUNX1 [4] and with RUNX1 [3] were 779 and 1300, respectively.

On to GCAGTCAGAAGGTGCGGATGCGGTAAGGTATGCGCT, for which the RUNX1 binding intensity in the experiment with RUNX1 [4] stood at 835; with RUNX1 [3], 1270.

On to GCTGCAAGGCGGAAGCAGCGCGGTCGGACGGGCATG, for which the RUNX1 binding intensity came out at 721 in the experiment with RUNX1 [4] and 997 in the experiment with RUNX1 [3]. Moreover, the ETS1 binding intensity with ETS1 [2] turned out to be 2400.

Regarding ACCGAAAACAGGGCCTTCCGCGGTTATACAGATCCT, the RUNX1 binding intensity in the experiment with RUNX1 [4] is 868; in the experiment with RUNX1 [3] it was 998.

As to ACCCCAGGTACCGGAAGACCACAATTCCCAGGAGTC, the RUNX1 binding intensity with RUNX1 [4] was determined as 1020; with RUNX1 [3], 1880. Moreover, the ETS1 binding intensity with ETS1 [2] came to 3710.

In the case of TGAGCTCAGGCCGGAAGCGGTGGATGATGGCACACA, the RUNX1 binding intensity came out at 716 with RUNX1 [4] and 1560 with RUNX1 [3]. The ETS1 binding intensity with ETS1 [2] was found to be 8670.

AGCTCTAAGGTTCCGCCTGCGGGCAGCAAGCGGAGG: the RUNX1 binding intensity worked out at 920 with RUNX1 [4] and 902 with RUNX1 [3].

On to ACGTACGGGATGTGGGAGGTTTGTTTTGACCACACC, for which the RUNX1 binding intensity in the experiment with RUNX1 [4] is 830; with RUNX1 [3] it was 1160. In addition, in the experiment with ETS1 [2], the ETS1 binding intensity was 936.

Turning to CAACACAGGATGTGCAGTATTATACCGCAAAGCACT, the RUNX1 binding intensity with RUNX1 [4] was 1150; in the experiment with RUNX1 [3] it was 2070.

On to GGCTGCGACTTCCGGACTGCTCCTGGCCGCAGGGGG, for which the values for the RUNX1 binding intensity with RUNX1 [4] and in the experiment with RUNX1 [3] were 813 and 1370, respectively. Also, in the experiment with ETS1 [2], the ETS1 binding intensity was 2500.

With GCCCAGGGCGGCCGGAAGTTTGCGGGGCGGGGCGGA, the RUNX1 binding intensity with RUNX1 [4] is 754; with RUNX1 [3] it was 1480.
